# Many of the other results were omitted from the sample, so hits are more common in it than they were.
# TTR transcr act – TTR transcription activators in neuroblastoma reporter cells, primary screen, cell-based, luminescence, SH-SY5Y, TTR promoter Gaussia luciferase; 100% = recombinant luciferase protein wells; hit rate 1.3% among 92,000; activation, % at 16.7 µM; AID 1117267, 2014;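 active means activation above the mean of all tested compounds plus 3 SD, cut at about 9.5% in these data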;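 further: cells exposed to compounds for one day before reading; 0% = median of all test compound wells on the plate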
# HuH7 TTR inh – TTR promoter reporter inhibitors in hepatoma cells, counter-screen for TTR transcription activator project, cell-based, luminescence, HuH7 hepatoma; hit rate 4% among 1,100; HuH7 TTR promoter-Gaussia luciferase reporter; AID 1117279, 2014; inhibition, % at 16.7 µM; shares compounds with TTR transcr act;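 active means average inhibition above the solvent-only control wells' mean plus 3 SD, cut at about 15% in these data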;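 further: 0% = cells with DMSO only and 100% = cells with inhibitor control FD; inhibitors lower well luminescence so higher value means more inhibition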
# TTR act confirm – TTR transcription activators, retest, confirmation, cell-based, luminescence, SH-SY5Y, triplicate; 1,100 tested, under 10 active; activation, % at 16.7 µM; shares compounds with TTR transcr act; SHSY5Y TTR promoter Gaussia luciferase; 100% = purified Lucia enzyme wells, no cells; AID 1117280, 2014;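 active means mean activation above a set limit taken from the earlier primary screen, cut at about 11% in these data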;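 further: 0% = DMSO-treated cells and 100% = recombinant Lucia luciferase without cells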
# * marks the source's active call; other numbers are inactive results.
SMILES,TTR transcr act,others
COc1cccc(OC)c1NC(=O)OC1CCC12CCC(c1ccccc1)CC2 (configuration not stated),1,
CCC1(C)Cc2ccccc2C(=O)N1 (configuration not stated),-2,
C#CCOCCOCCOCCNc1nc(N2CCN(C(=O)Cn3cc(CCCCN)nn3)CC2)nc(N2CCN(C(=O)[C@H]([C@@H](C)CC)n3cc(CCCN=C(N)N)nn3)CC2)n1,-1,
CC(C)CC(O)(CC(C)C)c1cn(C(=O)N(c2ccccc2)c2ccccc2)nn1,-1,
O=C(NCCc1ccccc1)OCc1cn(-c2c(F)cccc2F)nn1,1,
COC(=O)[C@@H]1C[C@H]1[C@@H](NS(=O)(=O)c1ccccc1)c1ccccc1,10*,HuH7 TTR inh=-17;TTR act confirm=-1
CCOC(=O)N1CCC(NC(=O)c2cc(C(=O)Nc3cccc(C(F)(F)F)c3)ccc2CO)CC1,-2,
CN(Cc1ccc(Cl)cc1Cl)C(=O)Cc1ccc(S(=O)(=O)N2CCOCC2)s1,20*,HuH7 TTR inh=-6;TTR act confirm=-1
O=C(NCCO)[C@H](Cc1ccccc1)NC1(C(=O)NCCc2c[nH]c3ccccc23)CCCCC1,4,
CN1CCN(S(=O)(=O)c2csc(C(N)=O)c2)CC1,-1,
CC1(C)Oc2ccc3ccc(=O)oc3c2C[C@H]1O,2,
COC(=O)CSc1nc2cc3c(cc2cc1C)OCO3,0,
CCOC(=O)c1[nH]c2ccc(F)cc2c1NC(=O)Nc1ccccc1OC,15*,HuH7 TTR inh=-20;TTR act confirm=0
COCCSc1ccccc1C(=O)N1CCCC(C)C1 (configuration not stated),21*,HuH7 TTR inh=-26;TTR act confirm=0
Cc1c(-c2ccccc2Cl)nc2ccccc2c1C(=O)O,0,
CC(=O)c1c(O)cc(C(C)C)n(-c2ccccc2)c1=O,-1,
COc1ccc(CN(C(=O)Cn2nnc3ccccc32)C(C(=O)NC(C)(C)C)c2ccco2)cc1 (configuration not stated),9.9*,HuH7 TTR inh=-9;TTR act confirm=0
Cc1cccc(N2CCN(C(=O)c3c(Cl)cnn3C)CC2)c1C,3,
COc1ccccc1CNC(=O)N1CCN(S(=O)(=O)c2ccc(Cl)cc2)CC1,38*,HuH7 TTR inh=-14;TTR act confirm=0
CN(C(=O)c1ccc(N2CCCCC2)c([N+](=O)[O-])c1)C1(C)CCS(=O)(=O)C1 (configuration not stated),1,
Cc1cccc(C)c1NC(=O)CN(C)C(=O)c1cccc(S(=O)(=O)N2CCN(C)CC2)c1,15*,HuH7 TTR inh=-7;TTR act confirm=-1
COc1ccc([N+](=O)[O-])cc1NC(=O)COC(=O)c1ccc(O)cc1,0,
OC(CNCCNc1ncccc1C(F)(F)F)Cn1ccc2ccccc21 (configuration not stated),-1,
CCOC(=O)c1ccccc1NC(=O)C(C)Oc1ccccc1 (configuration not stated),-2,
O=S(Cc1ccccc1)c1ccccc1 (configuration not stated),1,
SMILES,TTR transcr act,others
COc1cc(C)c(NC(=O)c2cccc(S(=O)(=O)N3CCCC3)c2)cc1OC,-1,
Cc1ccc(C#N)c(SCCN2CCCCC2)n1,-1,
C[C@H]1[C@@H](OC(=O)N2CCCC2)CC[C@@]23CCCN2C(=O)CCC[C@@H]13,-3,
COC(=O)[C@@]12CCCCN1[C@H](c1ccc(-c3ccc(C(C)=O)cc3)cc1)[C@H]1C(=O)N(C)C(=O)[C@H]12,-2,
COc1ccc(C2Nc3ccccc3C(=O)N2Cc2cccnc2)cc1COc1c(C)cccc1C (configuration not stated),-2,
CCC[C@H]1[C@@H](OC(=O)NCc2ccccc2Cl)CC[C@@]23CCCN2C(=O)CCC[C@@H]13,-1,
O=C(Nc1ccccc1F)O[C@@H]1CC[C@@]23CCCN2C(=O)CCC[C@H]3C1,-1,
Cc1cc(C(=O)N/N=C/C=C/c2ccccc2)n[nH]1,-2,
O=C(CCS(=O)(=O)c1ccccc1)NCc1ccccc1,3,
O=C(Nc1ccc2c(c1)OCO2)C1CC(=O)N(CCc2ccccc2)C1 (configuration not stated),-2,
Cc1cccc(N2CCN(S(=O)(=O)c3ccc4c(c3)OCCO4)CC2)c1C,0,
O=C(NNC(=O)c1cc(Cl)ccc1O)c1cccs1,3,
CCc1c(C2(O)CCCCC2)[nH]c2cnccc12,13*,HuH7 TTR inh=-4;TTR act confirm=0
COc1cccc(NC(=O)CN(C)C(=O)c2cc(S(=O)(=O)Nc3ccccc3OC)ccc2C)c1,4,
Cc1cc(C(F)F)n2nc(C(=O)Nc3c(F)cc(F)cc3Br)nc2n1,1,
Cn1c(=O)c2c(ncn2CCC(=O)N/N=C/c2cccnc2)n(C)c1=O,-1,
CCn1c(SCC(=O)Nc2ccc(OC)cc2)nc2nc3c(cc2c1=O)CCCC3,-1,
CCOC(=O)N1CCN(c2cc(=O)n(-c3ccc(OC)cc3)c(=O)[nH]2)CC1,9.7*,HuH7 TTR inh=-4;TTR act confirm=-1
CC(C)C[C@H]1CNC(=S)N1CC1CCCN1C[C@H](CC(C)C)N1C[C@H](Cc2ccc(O)cc2)N(CC2CCCCC2)C1=S (some centres not stated),-2,
Cn1c(CSc2nc3ccccc3s2)n[nH]c1=S,-2,
Cc1ccccc1-n1c(SCC(=O)Nc2ccccc2)nc2nc3c(cc2c1=O)CCCC3,13*,HuH7 TTR inh=-15;TTR act confirm=-1
Cc1cc(C)n(CC2CC(=O)N(c3ccc(Cl)cc3)C2=O)n1 (configuration not stated),4,
CC[C@@]1(c2cccc(Cl)c2)C(=O)N(C(=O)OC(C)C)N1C(=O)OC(C)C,-2,
CCc1ccn2cc(-c3cc(-c4ccccc4)no3)nc2c1,-5,
CCOc1c2ccc(C(=O)NCCc3ccc(C)cc3)cc2nn1CC,-3,
SMILES,TTR transcr act,others
O=S(=O)(NCCNc1nccc(C(F)(F)F)n1)c1ccccc1,9.8*,HuH7 TTR inh=-13;TTR act confirm=1
Cc1cc(C(=O)N2CCc3ccccc32)n(-c2ccccc2)n1,10*,HuH7 TTR inh=21*;TTR act confirm=11*
CCOc1ccc(-n2c(SCC(=O)Nc3ccc4c(c3)OCCO4)nc3c(c2=O)SCC3)cc1,0,
Cc1cc2c(NC(=O)Nc3ccc(C(F)(F)F)cc3)cccc2nn1,0,
CC(C)C[C@H](NC(=O)N1CC(=O)Nc2ccccc21)C(=O)N[C@H](Cc1c[nH]c2ccccc12)C(=O)O,2,
O=c1cc(CSc2nc(NCc3ccc(Cl)cc3)c3ccccc3n2)nc2ccc(Cl)cn12,4,
O=C1O[C@@H](c2ccccc2)C[C@@H](O)[C@H](O)CCCc2ccccc21,1,
COC(C(=O)NC1CC1)c1ccccc1 (configuration not stated),2,
COC(=O)C1=C(C)OC(N)=C(C#N)C1c1ccccc1F (configuration not stated),2,
O=C(Nc1ccc2c(c1)OCO2)O[C@@H]1CC[C@@]23CCCN2C(=O)CCC[C@H]3C1,0,
CC1CC2OC(=O)C3(C)CCCC(C)(C23)C1(O)CCc1ccoc1 (configuration not stated),-2,
